Values joined by “and” are separate entries in the source; they are usually repeats but may differ in a detail not shown here. Equal values may be shown once. Inconclusive results are not listed. Where a structure was tested more than once in an assay, its records may differ in their call. Active and inactive are the calls of the source. Unless noted, calls follow the shape of the dose curve; as a rule, active = well fitted curve in either direction with a large enough effect (not every such curve was filed as active); inconclusive = small, poorly fitted or top-dose-only effect, or another doubt; inactive = flat fitted curve, though single readings scatter.
Columns and labels:
[1] = AP1 Signaling Pathway (AID 357); details: ME-180 (cervical carcinoma) AP-1-bla reporter, EGF-induced, beta-lactamase ratio, 5 h; also: % is scaled to controls: 0 for no effect and ±100 for the full control effect
How it was run: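 In this screen, ME-180 cells in Opti-MEM with 0.5% dialyzed FBS received EC50 EGF and compound titrations for 5 h. AP-1 reporter beta-lactamase was detected via CCF4 ratio, giving AC50 for positive and negative modulators.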

[2] = Stat Signaling Pathway (AID 446);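 also: ME-180 cervical cancer cells given 40 pM IL-6 alongside compound; SIE-controlled beta-lactamase reporter measured as 460/530 nm FRET emission ratio; % is scaled to controls: 0 for no effect and ±100 for the full control effect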
How it was run: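 FRET read-out (405 nm excitation, 460/530 nm emission) of a beta-lactamase reporter under a STAT-inducible element in ME-180 cervical carcinoma cells. Cells with compound receive 40 pM IL-6 for 5 h. Values are normalised to AC90 stimulation and AC90 JAK-inhibitor controls.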

[3] = biological target: Glucocorticoid receptor (Homo sapiens) (UniProt P04150); assay: GR-GFP Redistribution (AID 450;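 active = compounds whose dose series gives a full or clear partial fitted curve of increased nuclear translocation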; also: potency is read from the fitted curve at half-maximal effect); details: U2OS GR-GFP nuclear translocation, laser cytometry, 2 h
Sequence of Glucocorticoid receptor (Homo sapiens) (P04150 whole entry, looked up, the tested form may be a part): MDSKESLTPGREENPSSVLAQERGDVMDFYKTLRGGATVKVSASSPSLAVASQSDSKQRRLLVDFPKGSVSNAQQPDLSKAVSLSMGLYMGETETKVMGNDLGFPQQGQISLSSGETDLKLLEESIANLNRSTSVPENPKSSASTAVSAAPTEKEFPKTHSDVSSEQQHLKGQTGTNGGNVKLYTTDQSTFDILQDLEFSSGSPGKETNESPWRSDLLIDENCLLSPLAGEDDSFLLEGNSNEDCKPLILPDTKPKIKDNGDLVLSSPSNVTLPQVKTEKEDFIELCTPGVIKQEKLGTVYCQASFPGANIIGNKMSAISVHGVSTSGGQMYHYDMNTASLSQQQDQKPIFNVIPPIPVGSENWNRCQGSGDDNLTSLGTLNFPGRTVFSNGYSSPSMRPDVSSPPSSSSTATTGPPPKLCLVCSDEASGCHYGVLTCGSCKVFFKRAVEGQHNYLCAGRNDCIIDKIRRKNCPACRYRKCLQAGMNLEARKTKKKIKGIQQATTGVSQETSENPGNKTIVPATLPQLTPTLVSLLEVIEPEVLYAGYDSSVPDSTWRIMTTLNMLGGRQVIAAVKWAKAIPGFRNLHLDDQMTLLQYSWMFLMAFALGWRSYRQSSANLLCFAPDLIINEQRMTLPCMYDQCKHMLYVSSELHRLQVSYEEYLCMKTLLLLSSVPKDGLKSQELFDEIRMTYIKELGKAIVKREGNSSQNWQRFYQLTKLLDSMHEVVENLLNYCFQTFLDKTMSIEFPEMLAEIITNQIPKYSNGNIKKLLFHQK

[4] = NFAT Signaling Pathway (AID 444); details: Jurkat NFAT-bla M1, carbachol, beta-lactamase ratio, 5 h;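 also: carbachol stimulus at about its EC50 of 1 µM final; % is scaled to controls: 0 for no effect and ±100 for the full control effect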
How it was run: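 Jurkat cells with NFAT-driven β-lactamase reporter and co-expressed M1 receptor, stimulated with carbachol (final 1 uM, ~EC50), compound titration, 5 h at 37 °C. CCF4 loaded 1 h at RT; 460/530 nm ratio gave %activity and AC50.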

[5] = biological target: Glucocorticoid receptor (Homo sapiens) (UniProt P04150); assay: GR-EFC Redistribution (AID 451; calls by dose curve; also: potency is read from the fitted curve at half-maximal effect); details: CHO-K1 GR-EFC translocation, beta-gal luminescence, 2 h
How it was run: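 CHO-K1 cells expressing nuclear EA and GR-ED fragments of b-gal; compounds titrated up to 46 uM final, 2 h at 37 C. GR nuclear translocation read as complemented b-gal luminescence after 1 h RT detection.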

[6] = biological target: Mitogen-activated protein kinase 10 (Mus musculus) (UniProt Q61831); assay: JNK3 AlphaScreen Assay (AID 530);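 also: kinase came from lysate of stimulated human HepG2 cells; signal reports phosphorylation of biotinylated GST-cJun 1-79 at Ser73 with 10 µM ATP; % is scaled to controls: 0 for no effect and ±100 for the full control effect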
How it was run: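 HepG2 lysate (IL-1b/TNFa pre-activated) + biotin-GST-cJun 1-79 + anti-pSer73 cJun; cpd titration, 15 min RT; ATP 10 uM start; Tris pH 7.6, MgCl2, DTT, vanadate; beads in EDTA buffer; AlphaScreen.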

[7] = biological target: Cytochrome P450 1A2 (Homo sapiens) (UniProt P05177); assay: p450-cyp1a2 (AID 410; calls by dose curve; also: potency is read from the fitted curve at half-maximal effect;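 as to activity change, negative = inhibition: -100% = full effect of reference inhibitor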)
Sequence of Cytochrome P450 1A2 (Homo sapiens) (P05177 whole entry, looked up): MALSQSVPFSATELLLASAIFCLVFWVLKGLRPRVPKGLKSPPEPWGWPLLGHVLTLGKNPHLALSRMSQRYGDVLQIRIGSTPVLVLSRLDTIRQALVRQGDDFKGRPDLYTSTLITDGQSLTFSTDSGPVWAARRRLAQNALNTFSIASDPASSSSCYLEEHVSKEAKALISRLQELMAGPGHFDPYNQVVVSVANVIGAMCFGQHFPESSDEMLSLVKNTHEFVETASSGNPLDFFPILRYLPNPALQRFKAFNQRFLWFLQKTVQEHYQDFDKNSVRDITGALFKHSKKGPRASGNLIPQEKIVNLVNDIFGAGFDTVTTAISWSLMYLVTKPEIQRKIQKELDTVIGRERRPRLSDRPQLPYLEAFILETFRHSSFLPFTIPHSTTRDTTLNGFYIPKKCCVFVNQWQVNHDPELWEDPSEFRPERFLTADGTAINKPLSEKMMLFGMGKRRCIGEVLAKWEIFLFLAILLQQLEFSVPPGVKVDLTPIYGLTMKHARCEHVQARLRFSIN
How it was run: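 20nM CYP1A2, 100uM Luciferin-ME (=Km), 100mM KPO4; cpd 10 min RT; +NADPH regen, 60 min RT; stop/detect 20 min; luminescence. Normalized to furafylline 57 uM = full inhibition.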

[8] = at 17.2 µM (top of the series) unless noted

CCCCCC(=O)O[C@]1(C(C)=O)CC[C@H]2[C@@H]3CCC4=CC(=O)CC[C@]4(C)[C@H]3CC[C@@]21C
inactive: activity change, negative = inhibition [1, 8] -2.44% | outcome [2]
active: Potency [3] 0.00527 µM

NC(N)=NCCCCN=C(N)N
inactive: activity change, negative = inhibition ([1]; at 17.2 µM (top of the series)) 10.4% | activity change, negative = inhibition ([1]; at 38 µM (top of the series)) -0.239% | activity change, negative = inhibition ([4]; at 17.2 µM (top of the series)) 8.46% | activity change, negative = inhibition ([4]; at 38 µM (top of the series)) -22% | outcome [2] | Potency [3] > 46 µM and > 20.6 µM | Potency [5] > 46 µM and > 20.6 µM | outcome [6]

CN(C(=O)C(Cl)Cl)c1ccc(OC(=O)c2ccco2)cc1
inactive: activity change, negative = inhibition [1, 8] 4.41% and 1.4% | Potency [7] | activity change, negative = inhibition ([4]; at 17.2 µM (top of the series)) 3.31% and -29.1% | outcome [2] | Potency [3] > 20.6 µM | Potency [5] > 20.6 µM | outcome [6]

COc1ccccc1N1CCN(CCN2C(=O)CC3(CCCC3)CC2=O)CC1
31.6 µM (active) and inactive: Potency [7]
inactive: activity change, negative = inhibition [1, 8] -25.1% [at 38 µM] | activity change, negative = inhibition ([4]; at 38 µM (top of the series)) -25.7% | outcome [2] | Potency [3] > 46 µM | Potency [5] > 46 µM | outcome [6]

CC1(C)O[C@@H]2C[C@H]3[C@@H]4C[C@H](F)C5=CC(=O)C=C[C@]5(C)[C@@]4(F)[C@@H](O)C[C@]3(C)[C@]2(C(=O)CO)O1
inactive: activity change, negative = inhibition [1, 8] -7.62% | activity change, negative = inhibition ([4]; at 17.2 µM (top of the series)) 22.4% | outcome [2]
active: Potency [3] 0.000728 µM

C[N+](C)(C)CCO
inactive: activity change, negative = inhibition [1, 8] 0.911% [at 38 µM] | Potency [7] | activity change, negative = inhibition ([4]; at 38 µM (top of the series)) 2.35% | outcome [2] | outcome [6]

CC1(C)O[C@@H]2C[C@H]3[C@@H]4CCC5=CC(=O)C=C[C@]5(C)[C@@]4(F)[C@@H](O)C[C@]3(C)[C@]2(C(=O)CO)O1
inactive: activity change, negative = inhibition [1, 8] 4.43% | outcome [2]
active: Potency [3] 0.00313 µM

O=C(CCCCC(=O)Nc1c(I)cc(I)c(C(=O)O)c1I)Nc1c(I)cc(I)c(C(=O)O)c1I
inactive: activity change, negative = inhibition [1, 8] 2.09% | Potency [7] | activity change, negative = inhibition ([4]; at 17.2 µM (top of the series)) 0.68% | outcome [2] | Potency [3] > 20.6 µM | Potency [5] > 20.6 µM | outcome [6]

CC(=O)OCC[N+](C)(C)C
inactive: activity change, negative = inhibition [1, 8] -2.55% | outcome [2] | Potency [3] > 20.6 µM
active: activity change, negative = inhibition ([4]; at 17.2 µM (top of the series)) 122% [activator]

Reference: PubChem BioAssay (NCATS)
